Assay results from PubChem BioAssay (NCATS).
Records with an inconclusive call do not appear. The source made the active and inactive calls. Unless noted, calls come from the whole dose curve; as a rule, active = well fitted curve in the direction sought with a large enough effect; inconclusive = small, poorly fitted or top-dose-only effect, or another doubt; inactive = no such curve, though single readings can be large; an effect the other way counts as inactive or inconclusive.

Legend:
[1] = biological target: DNA repair nuclease/redox regulator APEX1 (Homo sapiens) (UniProt P27695); assay: qHTS Validation Assay for Inhibitors of the Human Apurinic/apyrimidinic Endonuclease 1 (APE1) (AID 1705;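 note: TAMRA fluorescence gain over two minutes as APE1 cuts a quenched THF abasic duplex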)
How it was run: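 Human APE1 was preincubated with compound for 15 min at room temperature, then 50 nM (final) THF-abasic double-stranded DNA substrate bearing 5'-TAMRA and 3'-BHQ-2 was added. Incision-driven fluorescence rise (ex 525/em 598 nm) was read kinetically.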

[2] = Counterscreen for APE1 Inhibitors: Fluorescent Dye Displacement Validation Assay (AID 1707)
How it was run: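 Thiazole Orange (250 nM) bound to 50 nM TAMRA-labelled dsDNA with tetrahydrofuran abasic site; displacement by DNA-binding compounds lowers fluorescence. Buffer 50 mM Tris-HCl pH 7.5, 50 mM NaCl, 2 mM MgCl2, 0.01% Tween-20; endpoint read at 480/540 nm.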

[3] = biological target: Endonuclease 4 (Escherichia coli (strain K12)) (UniProt P0A6C1); assay: Counterscreen for APE1 Inhibitors: qHTS Validation Assay for Inhibitors of Endonuclease IV (AID 1708)
How it was run: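 Enzymatic AP-site incision assay using a double-stranded THF substrate labelled with TAMRA and BHQ-2; released fluorescence signals activity. Enzyme 2 nM, substrate 50 nM, 15 min compound preincubation.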

[4] = qHTS for differential inhibitors of proliferation of Plasmodium falciparum line 7G8 (AID 1815);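 note: parasite growth measured after three days of incubation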; note: potency is the fitted concentration of half-maximal effect
[5] = qHTS for differential inhibitors of proliferation of Plasmodium falciparum line GB4 (AID 1816); conditions: Potency: Plasmodium falciparum GB4 proliferation inhibition;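 note: parasite growth measured after 72 h incubation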; note: potency is the fitted concentration of half-maximal effect
[6] = qHTS for differential inhibitors of proliferation of Plasmodium falciparum line 3D7 (AID 1876); note: potency is the fitted concentration of half-maximal effect
[7] = qHTS for differential inhibitors of proliferation of Plasmodium falciparum line D10 (AID 1877);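 note: parasites grown with compound for 72 h before DNA staining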; note: potency is the fitted concentration of half-maximal effect
[8] = qHTS for differential inhibitors of proliferation of Plasmodium falciparum line Dd2 (AID 1882); conditions: Potency: Plasmodium falciparum Dd2 proliferation inhibition; note: nearly all actives have a fitted effect of over 65% in size; note: potency is the fitted concentration of half-maximal effect
How it was run: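 SYBR Green I DNA fluorescence read-out, ex 485/em 535 nm. Signals were normalized to 0.29 uM artemisinin and DMSO wells, then corrected using vehicle-only plates flanking each stack. Parasite growth ran 72 h in erythrocytes before lysis.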

[9] = qHTS for differential inhibitors of proliferation of Plasmodium falciparum line W2 (AID 1883); conditions: Potency: Plasmodium falciparum W2 proliferation inhibition;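 note: parasites grown with compound for 72 h before lysis and staining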; note: potency is the fitted concentration of half-maximal effect
[10] = qHTS for differential inhibitors of proliferation of Plasmodium falciparum line HB3 (AID 1886); conditions: Potency: Plasmodium falciparum HB3 proliferation inhibition;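 note: parasites grown with compound for 72 h before SYBR Green readout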; note: potency is the fitted concentration of half-maximal effect
[11] = qHTS Assay for Modulators of Human Peripheral Myelin Protein 22 (PMP22) Expression/Activity (AID 1967; active = well fitted curve in the direction sought with a large enough effect in the signal ratio; the % refers to the signal ratio)
How it was run: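 MSC80 mouse Schwann cells stably carrying Pmp22 promoter–green click beetle luciferase plus EF-alpha–red luciferase control were dosed for 24h at 37 °C. Dual-colour luminescence was filter-overlap corrected; %Activity came from green/red ratio versus untreated cells.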

[12] = biological target: ATP-dependent DNA helicase Q1 (Homo sapiens) (UniProt P46063); assay: qHTS Validation Assay for Inhibitors of RecQ-Like Dna Helicase 1 (RECQ1) (AID 2353)
How it was run: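 50 nM RECQ1T1 preincubated 15 min with compound in Tris pH 8.0 buffer with MgCl2, DTT, Tween-20 and 2.5 ug/ml poly(dI-dC); started with 200 nM TAMRA/BHQ-2 forked duplex and 2 mM ATP. Unwinding read as fluorescence (525/598 nm), two reads 2 h apart.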

[13] = biological target: RecQ-like DNA helicase BLM (Homo sapiens) (UniProt P54132); assay: qHTS Validation Assay for Inhibitors of Bloom's syndrome helicase (BLM) (AID 2364); note: potency is the fitted concentration of half-maximal effect
How it was run: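 Forked 20-bp duplex substrate (200 nM, TAMRA/BHQ-2) plus 2 mM ATP added after 15 min compound preincubation with 50 nM enzyme, pH 8.0, poly(dI-dC) 2.5 ug/ml. Strand separation followed by fluorescence (525/598 nm) over 2 h, normalized to enzyme-free and DMSO controls.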

[14] = High Content Imaging Cell-Based qHTS for Inhibitors of the mTORC1 Signaling Pathway in MEF (Tsc2-/-, p53-/-) Cells (AID 2666); conditions: at 38.3 µM (top of the series);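 note: percent of cells scored positive for phospho-rpS6 Ser235/236 immunostaining by imaging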
How it was run: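 Cells were plated, dosed with compound after 24 hrs, and incubated another 24 hrs at 37 degree Celsius. Fixed cells were immunostained for phospho-rpS6 Ser235/236 and counterstained, and the normalized signal was scored as % active cells against rapamycin and DMSO controls.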

[15] = Cytometry Cell-Based qHTS for Inhibitors of the mTORC1 Signaling Pathway in MEF cells (AID 2668);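 note: Tsc2-/- p53-/- mouse embryonic fibroblasts stably re-expressing wild-type Tsc2; percent cells positive for phospho-rpS6 Ser235/236 relative to propidium iodide stain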
How it was run: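 WT MEFs (Tsc2-/-, p53-/- stably re-expressing WT Tsc2) in DMEM + 10% FBS received compounds 24 hrs after plating, for 24 hrs at 37 degree Celsius. Fixed cells stained with Alexa-488 anti-phospho-rpS6 Ser235/236 and propidium iodide; laser-scanning cytometry read-out.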

[16] = Validation screen for small molecules that induce DNA re-replication in MCF 10A normal breast cells (AID 463097); note: nearly all actives have a fitted effect of over 60% in size
How it was run: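 Readout: Hoechst nuclear fluorescence intensity, 405 ex / 500-530 em, by scanning plate imager; re-replication scored as increase in nuclei with elevated DNA content. Cells exposed to compound 48 hr, 37 C, 5% CO2 beforehand.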

[17] = biological target: Ubiquitin carboxyl-terminal hydrolase 2 (Homo sapiens) (UniProt O75604); assay: qHTS Validation Assay for Inhibitors of Ubiquitin-specific Protease USP2a Using CHOP2 as the Reporter (AID 463106)
How it was run: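 10nM USP2 core + cpd, 30min RT; add 25nM Ub-CHOP2/25nM substrate; 60min RT; FI 485/531nm. Buffer Tris pH 8.0, CaCl2, BME, CHAPS. Norm. to NEM = 100% inhibition; time-zero read flags fluorescent artifacts.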

[18] = Cytometric Cell-Based qHTS for Inhibitors of the mTORC1 Signaling Pathway in MEF (Tsc2-/-, p53-/-) Cells (AID 2660);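 note: percent of cells above a phospho-rpS6 to PI ratio cutoff in each well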
How it was run: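 Tsc2-/-, p53-/- MEFs (empty vector) exposed to compound 24 h at 37 C, fixed, stained with Alexa-488 anti-phospho-rpS6 Ser235/236 and propidium iodide. Acumen laser scanning; phospho-S6/PI ratio thresholded against 7.5 nM rapamycin, reported as % positive cells.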

[19] = High Content Imaging Cell-Based qHTS for Inhibitors of the mTORC1 Signaling Pathway in MEF Cells (AID 2667);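 note: Tsc2-/- p53-/- MEFs stably re-expressing wild-type Tsc2 exposed 24 h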
How it was run: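 Immunofluorescence for rpS6 phosphorylation in MEFs of Tsc2-/-, p53-/- background rescued with WT Tsc2. Compound exposure lasted 24 hrs. Inhibition was scored against rapamycin-treated control wells.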

[20] = qHTS Assay for Identification of Small Molecule Inducers of Hypoxia Response (AID 2120; active = well fitted curve in the direction sought with a large enough effect in the signal ratio, with a control signal flat, not every such curve was filed as active; the % refers to the signal ratio)
How it was run: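 HRE-beta-lactamase reporter in CellSensor HRE-bla ME-180 cells, 2500 cells/well in Opti-MEM with 0.5% dialyzed FBS; compounds tested as titration series, 17 h at 37 degrees C. CCF4 substrate 2.5 h at room temperature; AC50 from 460/530 nm ratio.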

Measured: Potency

Ubiquitin carboxyl-terminal hydrolase 2 (Homo sapiens), sequence (O75604 whole entry, looked up): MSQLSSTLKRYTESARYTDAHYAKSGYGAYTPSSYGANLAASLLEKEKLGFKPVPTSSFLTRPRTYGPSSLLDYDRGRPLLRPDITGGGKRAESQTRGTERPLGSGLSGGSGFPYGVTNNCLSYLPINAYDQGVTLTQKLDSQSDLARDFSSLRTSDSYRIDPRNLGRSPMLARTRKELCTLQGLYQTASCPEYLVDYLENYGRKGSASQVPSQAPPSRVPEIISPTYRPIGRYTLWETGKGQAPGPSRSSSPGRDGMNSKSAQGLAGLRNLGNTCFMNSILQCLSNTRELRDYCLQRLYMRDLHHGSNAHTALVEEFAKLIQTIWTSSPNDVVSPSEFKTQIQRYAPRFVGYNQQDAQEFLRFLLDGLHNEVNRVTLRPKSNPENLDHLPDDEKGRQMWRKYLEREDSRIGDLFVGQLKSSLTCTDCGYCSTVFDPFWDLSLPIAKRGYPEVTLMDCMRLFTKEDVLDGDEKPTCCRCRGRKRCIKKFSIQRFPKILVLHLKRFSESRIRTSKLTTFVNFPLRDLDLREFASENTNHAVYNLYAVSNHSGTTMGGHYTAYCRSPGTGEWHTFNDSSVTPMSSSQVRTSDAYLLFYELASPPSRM
RecQ-like DNA helicase BLM (Homo sapiens), sequence (P54132 whole entry, looked up): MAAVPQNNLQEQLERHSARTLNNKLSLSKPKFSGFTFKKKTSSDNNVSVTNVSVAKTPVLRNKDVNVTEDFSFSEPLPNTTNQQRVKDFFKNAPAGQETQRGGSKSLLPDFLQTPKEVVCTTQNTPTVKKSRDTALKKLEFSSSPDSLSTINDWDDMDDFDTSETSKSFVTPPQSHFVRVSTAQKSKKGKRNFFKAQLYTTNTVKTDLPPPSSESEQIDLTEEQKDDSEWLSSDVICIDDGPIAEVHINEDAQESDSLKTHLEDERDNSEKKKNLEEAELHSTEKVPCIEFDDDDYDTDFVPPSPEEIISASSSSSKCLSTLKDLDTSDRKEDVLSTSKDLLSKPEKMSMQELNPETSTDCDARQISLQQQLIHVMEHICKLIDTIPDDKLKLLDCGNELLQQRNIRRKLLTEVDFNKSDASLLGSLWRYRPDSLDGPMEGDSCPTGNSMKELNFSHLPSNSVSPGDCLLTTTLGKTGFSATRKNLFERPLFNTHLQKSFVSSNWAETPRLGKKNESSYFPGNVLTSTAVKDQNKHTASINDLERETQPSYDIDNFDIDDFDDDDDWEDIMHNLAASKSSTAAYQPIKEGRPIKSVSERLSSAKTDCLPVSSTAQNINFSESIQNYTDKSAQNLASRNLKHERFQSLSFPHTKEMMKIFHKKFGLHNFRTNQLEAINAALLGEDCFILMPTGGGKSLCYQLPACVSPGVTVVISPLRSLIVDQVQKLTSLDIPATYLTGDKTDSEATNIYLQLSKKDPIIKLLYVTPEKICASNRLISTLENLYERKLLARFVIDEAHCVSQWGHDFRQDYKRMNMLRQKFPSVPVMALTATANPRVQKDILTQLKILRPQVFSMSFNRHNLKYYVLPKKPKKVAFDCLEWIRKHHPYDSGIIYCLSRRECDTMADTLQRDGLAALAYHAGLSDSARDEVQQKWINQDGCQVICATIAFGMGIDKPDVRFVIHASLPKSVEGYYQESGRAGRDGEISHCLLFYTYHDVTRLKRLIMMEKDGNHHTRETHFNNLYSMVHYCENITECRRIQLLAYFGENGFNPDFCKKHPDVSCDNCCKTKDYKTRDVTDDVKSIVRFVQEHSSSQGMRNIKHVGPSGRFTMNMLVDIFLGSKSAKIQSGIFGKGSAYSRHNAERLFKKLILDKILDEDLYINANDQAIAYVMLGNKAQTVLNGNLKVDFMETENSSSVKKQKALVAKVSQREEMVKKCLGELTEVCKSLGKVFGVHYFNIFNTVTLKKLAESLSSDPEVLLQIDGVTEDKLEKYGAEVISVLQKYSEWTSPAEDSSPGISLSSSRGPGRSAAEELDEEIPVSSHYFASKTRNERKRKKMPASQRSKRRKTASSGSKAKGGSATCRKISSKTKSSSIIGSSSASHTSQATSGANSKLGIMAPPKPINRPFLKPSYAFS
DNA repair nuclease/redox regulator APEX1 (Homo sapiens), sequence (P27695 whole entry, looked up): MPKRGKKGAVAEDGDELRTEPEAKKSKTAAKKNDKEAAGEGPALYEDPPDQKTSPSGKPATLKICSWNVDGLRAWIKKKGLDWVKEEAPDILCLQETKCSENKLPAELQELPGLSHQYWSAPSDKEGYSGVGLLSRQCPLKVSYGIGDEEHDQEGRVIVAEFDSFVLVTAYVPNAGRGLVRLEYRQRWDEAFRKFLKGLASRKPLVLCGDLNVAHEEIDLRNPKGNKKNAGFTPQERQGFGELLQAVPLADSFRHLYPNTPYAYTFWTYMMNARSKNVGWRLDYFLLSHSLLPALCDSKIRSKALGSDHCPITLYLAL
ATP-dependent DNA helicase Q1 (Homo sapiens), sequence (P46063 whole entry, looked up): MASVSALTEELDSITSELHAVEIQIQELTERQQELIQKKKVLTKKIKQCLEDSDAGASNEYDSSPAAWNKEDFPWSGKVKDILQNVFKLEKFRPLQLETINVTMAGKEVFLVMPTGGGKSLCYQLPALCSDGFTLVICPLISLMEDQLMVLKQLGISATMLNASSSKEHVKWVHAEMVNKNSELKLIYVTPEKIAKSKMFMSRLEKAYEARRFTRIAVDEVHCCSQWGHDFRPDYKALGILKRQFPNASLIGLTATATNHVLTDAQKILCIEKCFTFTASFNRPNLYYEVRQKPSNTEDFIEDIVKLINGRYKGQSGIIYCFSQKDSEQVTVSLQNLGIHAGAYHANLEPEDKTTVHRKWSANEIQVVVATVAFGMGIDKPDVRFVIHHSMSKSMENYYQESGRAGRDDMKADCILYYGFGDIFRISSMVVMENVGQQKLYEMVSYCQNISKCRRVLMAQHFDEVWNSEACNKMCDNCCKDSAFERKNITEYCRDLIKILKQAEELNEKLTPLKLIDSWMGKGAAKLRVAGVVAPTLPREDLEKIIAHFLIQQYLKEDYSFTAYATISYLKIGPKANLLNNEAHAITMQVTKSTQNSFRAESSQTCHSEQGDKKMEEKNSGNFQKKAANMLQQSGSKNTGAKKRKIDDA

N=c1nc(N2CCCCC2)cc(N)n1O
not listed: [18] | [19] | [20]
inactive: all other assays above

OC(CN1CCC(Cc2ccc(F)cc2)CC1)c1ccc(Cl)cc1 (stereo not drawn)
active: [4] 0.501 µM | [5] 0.355 µM | [6] 1.26 µM | [7] 2.51 µM | [8] 1.26 µM | [9] 0.282 µM | [10] 1.41 µM
inactive: [1] | [2] | [3] | [12] | [14]

Cc1oncc1C(=O)Nc1ccc(C(F)(F)F)cc1
inactive: [1] | [2] | [3] | [4] | [5] | [7] | [8] | [10] | [12] | [14] | [15]

CNC[C@H](O)c1cccc(O)c1
not listed: [11] | [13] | [17] | [18] | [19] | [20]
inactive: all other assays above

O=C1CCC(N2C(=O)c3ccccc3C2=O)C(=O)N1 (stereo not drawn)
not listed: [13] | [17] | [20]
inactive: all other assays above

Nc1nc2ccc(OC(F)(F)F)cc2s1
inactive: [1] | [2] | [3] | [4] | [5] | [6] | [7] | [10] | [12] | [14] | [15]

CC(=O)Oc1ccccc1C(=O)O
not listed: [13] | [17] | [18] | [19] | [20]
inactive: all other assays above

CCOC(=O)N1CCC(=C2c3ccc(Cl)cc3CCc3cccnc32)CC1
inactive: [1] | [2] | [3] | [12]
active: [4] 2.24 µM | [5] 10 µM | [6] 12.6 µM | [7] 10 µM | [8] 10 µM | [9] 5.01 µM | [10] 10 µM

Cc1[nH]c(=O)c(C#N)cc1-c1ccncc1
not listed: [11] | [13] | [17] | [18] | [19] | [20]
inactive: all other assays above

Clc1cccc(Cl)c1NC1=NCCN1
not listed: [5] | [9] | [11] | [13] | [17] | [18] | [20]
inactive: all other assays above

Nc1nc2c(ncn2COCCO)c(=O)[nH]1
not listed: [9] | [11] | [13] | [17] | [18] | [19] | [20]
inactive: all other assays above

Cc1ccccc1C(OCCN(C)C)c1ccccc1 (stereo not drawn)
active: [4] 3.98 µM | [9] 0.708 µM
inactive: [1] | [2] | [3] | [7] | [12] | [14] | [15] | [16]

O=c1[nH]cnc2[nH]ncc12
not listed: [11] | [13] | [17] | [18] | [19] | [20]
inactive: all other assays above

NS(=O)(=O)c1cc2c(cc1Cl)NC=NS2(=O)=O
not listed: [9] | [13] | [17] | [19]
inactive: all other assays above

Nc1ccc(S(=O)(=O)Nc2ccnn2-c2ccccc2)cc1
not listed: [18] | [19] | [20]
inactive: all other assays above

C1COC(NC(C2CC2)C2CC2)=N1
active: [4] 7.94 µM | [9] 14.1 µM | [10] 10 µM
inactive: [1] | [2] | [3] | [12] | [13] | [18] | [14] | [15]

NC(=O)c1cnccn1
not listed: [11] | [17] | [18] | [20]
inactive: all other assays above

c1ccc([C@H]2CN3CCSC3=N2)cc1
not listed: [5] | [9] | [11] | [13] | [17] | [18] | [19] | [20]
inactive: all other assays above

CCCCNc1cc(C(=O)O)cc(S(N)(=O)=O)c1Oc1ccccc1
not listed: [13] | [17] | [18] | [19] | [20]
inactive: all other assays above

Oc1ccc(C2CNCCc3c2cc(O)c(O)c3Cl)cc1 (stereo not drawn)
active: [5] 10 µM | [6] 10 µM | [7] 11.2 µM | [9] 10 µM | [10] 11.2 µM | [13] 35.5 µM
inactive: [1] | [2] | [3] | [8] | [14] | [15] | [16] | [17]

N[C@@H]1CONC1=O
not listed: [9] | [13] | [17] | [18] | [20]
inactive: all other assays above
